# Assay results reported in the supplement of paper PMC6555819.
# Test system: VDR:RXRa (NR concentration 270 nM, RXRa partner concentration 90 nM)
# Assay: PBM binding z-score (relative to random genomic background probes); higher = stronger binding; sequences stand for … in GC…GCGATTGACAGCGTAGAATGAAGG
# Experimental: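 Protein-binding microarray (Agilent 4x180K custom design, double-stranded 60-nt probes: 5' GC cap, 34-nt variable region, 24-nt constant primer region; full probe sequence given). Purified or IVT nuclear receptor:RXRα heterodimers (3:1 NR:RXRα, mostly 270:90 nM) or homodimers were incubated for 1 h in PBS with 2% milk and no ligand, then detected with Alexa488 antibodies. Fluorescence from o1-orientation probes (~5 replicates averaged) was converted to z-scores against 500 random hg19 background probes. Variable regions are seed direct-repeat (DR0–DR5) sites, all their single-nucleotide variants and half-site ablations.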
row,Sequence,PBM binding z-score
1,GCTATTAGTTGAAAAGGCAACCGAATGATTCTCG,-0.31
2,GCAGACAGGTGAAGCGCAGGTAACTCAGGGTGGC,-0.67
3,TAGCCTAGGTCATTGAGGGGCCAGTATAGAAAGC,3.07
4,CCTGCTAGGTCATGGTCAGCTAGTCTACAGTATG,1.65
5,CCGACTGGGGCAGAAAGGTGACCATACCATCCGG,-0.31
6,AGTTAAAGTTCAGGACGAGGTAACGTAAAGCACG,3.01
7,TCTGCTAGTTCAACGATGGTCAGCTAATCTGCTA,0.196
8,CCAAGTAGGTTATGGGGCATTCAGGCAACGGTGA,-0.0794
9,TACCCTAGGTCATGCGGGCCAGTATAGTGTCGGC,3.23
10,TGAATGAGGTTATAATATCAGGGAACGTTGCAAA,1.35
11,CCGAGTAGGTTAAGGGGCATTCAGGCAACGGTGA,0.877
12,AATACAGGGTTATCGTAGGCCAGAGTACGCACAG,1.61
13,CCAGACAGGTGAAAGGTAACTCATTCTGGTACGC,0.817
14,ACAGACAGGTGAGTGAAGGTACCTCAGCTGGACG,-0.805
15,TCGAGTAGATTAGGGGCATTCAGAATGGCGTCGA,0.295
16,CCTTACGGGTCACTCCAGGTTATGGCATCGGAGT,4.08
17,GGTAGTTGGTCAGTAAAAGGTCACACACCGGTCG,4.11
18,TCTGCTAGGTCAACGATGGTCAGATAATCTGCTA,1.78
19,AGAACGAGGGCACGCTGAGTTGATTGCAGAGTAG,2.04
20,TCTGCTAGGTCAACGATGGTGAGCTAATCTGCTA,1.15

row,Sequence,PBM binding z-score
1,CCTTACGGGTCACGAGCTTATAGCACGACGAGCG,3.95
2,GCTGCTAGGTCAGGTTGGTTAGCTAACGGGTACG,0.262
3,ACTCGGAGGACATAGGTCAGAGCTACGCCAGTGA,1.03
4,TCTGCTAGGTCAACGATGGCCAGCTAATCTGCTA,1.13
5,AGAATGAGGTTATACGTAGCTCAGGGAAGAAAGT,1.2
6,CCTACTGGTCCATTCAGAGGTCATTGATCATATG,4.24
7,TCATATAGGTAAAGGTGAAATTCGAACGATATGA,1.03
8,CATACTAGGTCAAGAGGTCAAAGTCCGCTTCCCG,6.01
9,CGTCCAAGGTCGGAGAGGTCAGTGAATGCCGAGT,6.04
10,CGAACTTGGTCATTGACAGGACAGTGAATAGTAA,0.0642
11,ACCTCTAGGTAAAAGTTCAGTGAATCCCGAGGAT,0.859
12,CGAACTAGGTCAGAACAGGACAGGGAAGGATGAT,0.511
13,ATATGTAGGTTACATCCGGGTCATTTAGGCTATG,3.9
14,GCTGCTAAGTCAGGTTGGTCAGCTAACGGGTACG,-0.547
15,CCTATTAGTTGACGATAAGGGCAACCGAAGCTCG,0.128
16,GATACAGGGTTAAGGCCAGAGTACGCGTATTGAT,1.05
17,ACTATTAGTTGAGACGAGGGCAACTGATAGGTTG,0.583
18,ATATGTAGGTTAGCTGGGGTCTTTCAGACTAGGC,1.28
19,CCTACTGGGACATTCAGAGGTCATTGATCATATG,4.18
20,AGAACGAGGGCAATGAGTTGATAGCACGGGTGGC,4.96
